Screening data from PubChem BioAssay.
CYP2C19 inhib: blocks human cytochrome P450 2C19. CYP2C19 Supersomes, luciferin-H EGE luminescence, 30 min. P33261. AID 778. hit rate 21% among 96,000. inhibition, % at 5 µM;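 active = CYP2C19 inhibition above a set limit at 5 µM in the primary screen, cut at about 50% in these data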;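 note: plate controls were negative control wells for no effect and 2.5 mM tranylcypromine positive control for full effect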
Target sequence (P33261 whole entry, looked up): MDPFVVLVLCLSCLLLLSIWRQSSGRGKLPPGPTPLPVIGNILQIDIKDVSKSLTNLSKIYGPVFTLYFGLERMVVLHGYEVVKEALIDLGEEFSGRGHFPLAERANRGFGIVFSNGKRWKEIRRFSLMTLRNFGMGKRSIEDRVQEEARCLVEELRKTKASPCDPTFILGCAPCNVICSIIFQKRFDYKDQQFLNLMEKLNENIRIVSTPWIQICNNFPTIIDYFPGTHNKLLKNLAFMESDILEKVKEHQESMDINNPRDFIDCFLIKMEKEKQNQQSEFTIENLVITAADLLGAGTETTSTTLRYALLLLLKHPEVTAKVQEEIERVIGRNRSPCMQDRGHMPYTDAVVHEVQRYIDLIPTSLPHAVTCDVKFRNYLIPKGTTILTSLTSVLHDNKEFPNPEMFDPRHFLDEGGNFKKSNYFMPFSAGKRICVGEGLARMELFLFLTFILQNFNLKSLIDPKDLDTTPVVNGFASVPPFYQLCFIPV
CYP2C9 inh: blocks human cytochrome P450 2C9 | inhibition, % at 5 µM | CYP2C9 Supersomes, luciferin-H conversion, luminescence | P11712 | hit rate 20% among 96,000;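 active = blocking of liver enzyme CYP2C9 beyond about 50% at 5 µM, limit read from the data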
CYP2C9 activ: activators of human CYP2C9; P11712; recombinant CYP2C9, luciferin-H conversion, luminescence; active compounds read high; factor 1 = untreated enzyme, 0 = blocked; activation factor at 5 µM; hit rate 1.4% among 96,000;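 active = activation factor of 2 or more for CYP2C9 at a 5 µM dose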;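 note: 0 = sulfaphenazole-blocked wells and 1 = vehicle-only wells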
Measles CPE: protection of cells from measles virus. Measles virus-infected cells, CPE protection, absorbance. hit rate 1.5% among 140,000. protection (pct of control), % at 4 µM; in the data active = protection mostly above about 24%, no sharp cut-off; inactive = mostly below about 26%
CYP2C19 act: increases human CYP2C19 enzyme activity; P33261; recombinant CYP2C19, luciferin-H EGE luminescence; active compounds read high; 0 = fully inhibited enzyme, 1 = untreated enzyme; activation factor at 5 µM; 96,000 tested, under 10 active; AID 1025;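 active = activation factor of at least 2 at 5 µM in the primary screen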;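 note: 0 = wells with 2.5 mM tranylcypromine and 1 = vehicle-only wells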
* hit, by the source's call; . = not tested or not shown. This is a sample that favours compounds with a hit; in the whole collection about 22% have one here.

SMILES	CYP2C19 inhib	CYP2C9 inh	CYP2C9 activ	Measles CPE	CYP2C19 act
COc1ccc(S(=O)(=O)NNC(=O)c2csc(-n3nc(C)cc3C(F)(F)F)n2)cc1OC	14	54*	0.5	16	0.9
Cc1nc(N2CCN(S(=O)(=O)c3ccccc3)CC2)c2cc(-c3ccccc3)sc2n1	8	53*	0.5	3	0.9
N#C/C(=C\c1cn(Cc2ccc(C#N)cc2)c2ccccc12)C(=O)NCc1cccs1	.	.	.	36	.
CS(=O)(=O)N(CC(=O)NCc1ccncc1)c1ccc(Cl)c(Cl)c1	100*	99*	0	5	0
Cc1ccc(N2C(=O)[C@@H]3[C@H](C2=O)C2c4ccccc4C=CN2[C@@H]3C(=O)c2ccco2)cc1 (stereo partly drawn)	11	34	0.7	4	0.9
CC(=O)NCC(=O)NC(C(=O)Nc1ccc2c(c1)OCCO2)c1ccccc1 (stereo not drawn)	-4	-4	1	10	1
O=S(=O)(NCCOCCNS(=O)(=O)c1ccccc1)c1ccccc1	9	-5	1.1	6	0.9
Cc1ccc(-c2cc(C(F)F)n3ncc(C(=O)N4CCN(c5ccccn5)CC4)c3n2)cc1	46	57*	0.4	5	0.5
COc1cc(NC(=O)COc2c(C)cc(C)cc2[N+](=O)[O-])c(OC)cc1Cl	.	.	.	18	.
COC(=O)c1ccc(Cl)c(NC(=O)CSc2ncn[nH]2)c1	74*	41	0.6	13	0.3
CCOC(=O)CN1NC2(CCCCC2)NC1=S	18	18	0.8	2	0.8
Oc1[nH]c2ccccc2c1C=NCC1CCCO1 (stereo not drawn)	-3	-11	1.1	7	1
Cn1c(=O)c2nc(Cl)c(-c3ccccc3)nc2n(C)c1=O	.	.	.	19	.
CCn1c(SC/C=C/c2ccccc2)nnc1-c1cnccn1	31	7	0.9	5	0.7
CCn1c(=O)c(C(=O)Nc2cnccn2)c(O)c2ccccc21	10	-1	1	.	0.9
CCOc1ccc(-c2nnc(-c3cccs3)o2)cc1	8	18	0.8	7	0.9
Cc1ccc(/C=C2/NC(=O)N(c3ccccc3)C2=O)o1	68*	-6	1.1	4	0.3
Clc1ccc(NCc2nnc3n2CCCCC3)cc1	55*	2	1	4	0.5
O=C(COC(=O)Cn1cnc2ccccc21)Nc1ccc2c(c1)C(=O)c1ccccc1C2=O	.	.	.	2	.
O=c1c2ccccc2c(-c2ccccc2)nn1Cc1c(Cl)cccc1Cl	3	22	0.8	5	1
Nc1nncn1C(=O)CCCOc1ccc(Cl)cc1Cl	65*	6	0.9	21	0.4
O=C(CSCc1ccccc1Cl)NN=C1CCCCCC1	63*	12	0.9	4	0.4
CS/C(=C\[N+](=O)[O-])Nc1ccccc1	-1	-4	1	22	1
CCOc1ccc2nc(SCC(=O)N3CCN(C(=O)c4ccco4)CC3)sc2c1	29	53*	0.5	23	0.7
CCOc1ccc(-c2nc(CSCC(=O)N3CCN(c4cccc(OC)c4)CC3)c(C)o2)cc1	83*	94*	0.1	6	0.2
SMILES	CYP2C19 inhib	CYP2C9 inh	CYP2C9 activ	Measles CPE	CYP2C19 act
CCN1C(=O)/C(=C2\C=Cc3ccccc3N2CC)SC1=S	55*	13	0.9	9	0.5
CC(C)CCN1CCNC(=O)C1CC(=O)Nc1ccc(F)cc1 (stereo not drawn)	37	7	0.9	2	0.6
S=C(Nc1ccccc1)Nc1ccc(Cl)cc1Cl	58*	26	0.7	15	0.4
O=C(NCCc1ccc(Cl)cc1)C1CCC(=O)N1Cc1ccc(F)cc1 (stereo not drawn)	73*	66*	0.3	19	0.3
CCCCOC(=O)CSc1nnc(N)s1	52*	16	0.8	9	0.5
Cc1ccc(C)c(Cc2c(C)nc3c(C(=O)NCc4ccc5c(c4)OCO5)cnn3c2C)c1	43	87*	0.1	17	0.6
Cc1ccc(NC(=O)Cc2nc(CSc3nnc(-c4ccc5c(c4)OCO5)o3)cs2)cc1	61*	20	0.8	17	0.4
Cc1nnc(SCC(=O)Nc2ccc(Cl)cn2)n1Cc1ccccc1	18	5	0.9	21	0.8
CS(=O)(=O)Nc1ccccc1C(=O)O	7	14	0.9	51*	0.9
CCOc1ccccc1N1CCN(Cc2ccc(OC)c(OC)c2OC)CC1	.	.	.	2	.
COC(=O)CC1Oc2ccc(C)cc2NC1=O (stereo not drawn)	25	13	0.9	7	0.8
CCc1cc(-c2n[nH]c(=S)n2CC)cs1	.	.	.	17	.
COc1ccc(OCCSc2nnc(CC(=O)Nc3cccc(Cl)c3Cl)n2C)cc1	-10	-8	1.1	10	1.1
Cc1nn(C)c(C)c1C1C(C#N)=C(N)OC2=C1C(=O)CC(C)(C)C2 (stereo not drawn)	.	.	.	4	.
CC(C)CN(CC(C)C)C(=O)CS(=O)(=O)Cc1ccccc1	62*	33	0.7	20	0.4
CC1CC(C)CN(C(=O)c2cc(-c3ccccn3)nc3ccccc23)C1 (stereo not drawn)	25	27	0.7	6	0.7
CN(C(=O)c1c(Cl)nc2sccn12)C1CCCCC1	31	-14	1.1	23*	0.7
COc1ccc2[nH]c(=O)c(CN(Cc3ccco3)C(c3nnnn3Cc3ccccc3)C(C)C)cc2c1 (stereo not drawn)	44	70*	0.3	27	0.6
O=C(NCC1(N2CCOCC2)CCCCC1)c1ccc(Cl)c(S(=O)(=O)NCc2ccco2)c1	53*	71*	0.3	11	0.5
Nc1nc(SCc2ccc(Cl)cc2)[nH]c(=O)c1-c1ccccc1	.	.	.	3	.
COC(=O)c1cc(Br)c(=O)n(-c2ccccc2F)c1	51*	-2	1	4	0.5
O=C(CCN1CCc2ccccc2C1)Nc1ccc2c(c1)OCO2	45	24	0.8	15	0.6
Cc1cccc(NC(=O)CSc2nnc(CSc3nc(C)cc(C)n3)o2)c1	89*	44	0.6	9	0.1
Cc1cc(C)c(S(=O)(=O)Nc2ccc[nH]c2=O)c(C)c1	85*	-304	4*	22	0.2
Cc1cccc(NC(=O)c2ccc(Cn3cc(C(F)(F)F)ccc3=O)cc2)c1	.	.	.	15	.
SMILES	CYP2C19 inhib	CYP2C9 inh	CYP2C9 activ	Measles CPE	CYP2C19 act
CC1CCN(C(=O)CNC(=O)c2ccc(Cl)cc2Cl)CC1	8	-8	1.1	6	0.9
CC(C)Sc1nc(NCc2ccco2)c2c3c(sc2n1)COC(C)(C)C3	10	69*	0.3	4	0.9
Cc1cc(C)c2[nH]c(=O)c(C(c3nnnn3Cc3ccc4c(c3)OCO4)N3CCC(C)CC3)cc2c1 (stereo not drawn)	.	.	.	5	.
CCN(CC)S(=O)(=O)c1ccc(/C(O)=C(\C#N)c2nc3ccccc3n2C)cc1	-6	20	0.8	22	1.1
C=CCNC(=O)c1ccccc1NS(=O)(=O)c1ccc(SC)cc1	97*	41	0.6	4	0
CN(C)CC(=O)c1ccc(-c2ccccc2)cc1	-2	2	1	16	1
